From PubChem BioAssay
Gal4-VP16 FLuc: inhibits Gal4-VP16 luciferase reporter, ROR gamma counter-screen; Potency, µM (series often up to 53.6 µM), most hits filed as inhibitors; hit rate 3.5% among 310,000; Drosophila S2 Gal4-VP16 UAS-luciferase, luminescence, 20 h; AID 2546;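 also: Gal4-VP16 expression switched on by copper sulfate through the metallothionein promoter; nearly all actives have a fitted effect of over 50% in size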
Six1-Eya2 inh: Six1/Eya2 interaction inhibition; Q15475+O00167; AlphaScreen GST-Six1/His-Eya2 binding, biochemical; stronger effect = lower value; activity change, % (concentration not given with the values); hit rate 0.56% among 360,000; in the data active = activity change below about -65%; inconclusive = mostly about -30% to -63%
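Compounds are tested against tagged Six1 and Eya2 proteins bridged by glutathione donor and nickel acceptor beads; after a one-hour incubation at 37 °C without light, AlphaScreen emission is recorded.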
RORgamma inh: blocks mouse ROR gamma transcriptional activity. P51450. Drosophila S2 Gal4-RORgamma UAS-luciferase reporter, 20 h. Potency, µM (titrated, usually from 53.6 µM), hits mostly inhibitors. hit rate 5.4% among 310,000; also: nearly all actives have a fitted effect of over 60% in size
Target sequence (P51450 whole entry, looked up, the tested form may be a part): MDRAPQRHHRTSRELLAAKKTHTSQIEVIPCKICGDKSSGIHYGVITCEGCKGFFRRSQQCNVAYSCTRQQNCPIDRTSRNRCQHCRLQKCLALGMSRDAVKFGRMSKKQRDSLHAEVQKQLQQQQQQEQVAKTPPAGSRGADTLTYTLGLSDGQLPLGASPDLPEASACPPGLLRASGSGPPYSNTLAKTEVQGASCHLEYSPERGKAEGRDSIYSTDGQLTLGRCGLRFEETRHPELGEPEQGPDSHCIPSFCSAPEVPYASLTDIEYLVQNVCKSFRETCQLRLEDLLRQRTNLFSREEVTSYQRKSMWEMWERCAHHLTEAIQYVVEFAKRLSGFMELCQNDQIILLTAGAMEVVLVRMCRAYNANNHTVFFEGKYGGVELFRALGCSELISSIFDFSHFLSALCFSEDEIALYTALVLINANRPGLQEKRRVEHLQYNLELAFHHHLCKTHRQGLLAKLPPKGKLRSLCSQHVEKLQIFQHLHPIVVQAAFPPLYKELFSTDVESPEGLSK
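ROR gamma transcriptional activity was tracked as Gal4-UAS luciferase output in stably transfected Drosophila Schneider cells, with compound added 1 hr before 700 uM copper sulfate induction and a 20 hr ambient-temperature incubation.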
CtBP-E1A blk: blocks the CtBP interaction with E1A; activity change, % (no concentration beside the values); AlphaScreen GST-E1A/His-CtBP binding, 1536-well; stronger effect = lower value; hit rate 0.49% among 340,000; AID 651724; in the data active = activity change below about -65%; inconclusive = mostly about -30% to -63%
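GST-E1A and His-tagged CtBP (125 nM each as 5X stock) were preincubated with pin-transferred compound for 2 h at 37 °C in the dark, then glutathione donor and nickel acceptor beads were added for 1 h before AlphaScreen reading.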
p53 reactivation: mutant p53 re-activation in reporter cells; H1299 p53-A138V BP100-luciferase reporter, luminescence, 24 h; Potency, µM (highest dose often 92.2 µM), usual class: activators; hit rate 0.063% among 320,000; AID 504706; also: nearly all actives have a fitted effect of over 45% in size
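H1299 (p53-null), stable ts p53-A138V + BP100-Luc; 1000 cells/well, Opti-MEM/10% FBS; cpd 4 pt, 1:5; 24 h, 37 deg C, 5% CO2; detection reagent 10 min RT; luminescence.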
Of the large screens only hits and unclear results are named; the others gave an inactive call; ! = a repeat was not active. Hits are enriched below; roughly 5.4% of the tested compounds scored in any of these assays. Unless noted, calls follow the shape of the dose curve; as a rule, active = well fitted curve in the direction sought with a large enough effect; inconclusive = small, poorly fitted or top-dose-only effect, or another doubt; inactive = no such curve, though single readings can be large; an effect the other way counts as inactive or inconclusive.

Cc1nn(C)c2nc(NNC(=O)Nc3cc(Cl)nc(Cl)c3)cc(C(C)C)c12	Gal4-VP16 FLuc 16µM (no result: Six1-Eya2 inh, CtBP-E1A blk, p53 reactivation)
Cc1ccc(-n2nc3c([n+]2[O-])CCc2c-3no[n+]2[O-])cc1	Gal4-VP16 FLuc inconclusive
Cc1cc(NC(=O)NC(C(F)(F)F)C(F)(F)F)no1	none
COc1ccc(S(=O)(=O)c2c(O)c3ccc(C(=O)Nc4cccc(F)c4)cc3[nH]c2=O)cc1	Six1-Eya2 inh -66 (no result: CtBP-E1A blk)
O=[N+]([O-])c1c(NCCO)cc(N2CCCCCC2)c2nonc12	RORgamma inh inconclusive (no result: CtBP-E1A blk, p53 reactivation)
COc1ccc(C(=O)COc2ccccc2C#N)cc1	p53 reactivation 32µM
CCCCc1ccc(S(=O)(=O)NC(=O)C2(C)CCN2C(=O)CCc2cccs2)cc1 (configuration not stated)	none (no result: Gal4-VP16 FLuc, RORgamma inh, p53 reactivation)
COc1cccc([C@@H]2Oc3ccc(OC)cc3C(=O)[C@H]2O)c1	Gal4-VP16 FLuc inconclusive, RORgamma inh 13µM!, p53 reactivation inconclusive
Cc1ccccc1-n1nc(C(=O)c2cccs2)cc(-c2nc3ccccc3[nH]2)c1=N	Gal4-VP16 FLuc 0.89µM, RORgamma inh 0.71µM
CC(C)C[C@H](NC(=O)c1nc[nH]c1C(=O)NCC(=O)OCc1ccccc1)C(=O)OC(C)(C)C	Gal4-VP16 FLuc inconclusive, RORgamma inh 12.6µM (no result: p53 reactivation)
COc1cccc(NC(=O)CN(C)C(=O)CC2CC3CCC2C3)c1 (configuration not stated)	none (no result: Gal4-VP16 FLuc, RORgamma inh)
C=CCn1c(Cc2ccccc2)n[nH]c1=S	Gal4-VP16 FLuc inconclusive, RORgamma inh 7.1µM
Cc1nc2c3cc(F)ccc3n(Cc3ccc(F)cc3)c2s1	none
CCOC(=O)N1N=C(c2ccc(C)cc2)CC1(O)C(F)(F)F (configuration not stated)	Gal4-VP16 FLuc 6.3µM, RORgamma inh 6.3µM
COc1nn(CC(=O)N2N=C(C)CC2(O)C(F)(F)F)cc1[N+](=O)[O-] (configuration not stated)	RORgamma inh 3.16µM
COc1ccc(N2CCN(C(=O)c3c(C)nn(-c4ccccc4)c3C)CC2)cc1	none
CC(C)CO/N=C1/C[C@@H](O)[C@@H](O)[C@@H]2[C@@H]3C(=O)N(C4CCCCC4)C(=O)[C@H]3CC[C@@H]12	none (no result: Six1-Eya2 inh, CtBP-E1A blk, p53 reactivation)
COc1ccc(Nc2ncnc3scc(-c4ccc(OC)cc4)c23)cc1	none
Cc1ccc2nc(-c3ccc(NC(=O)CCN4C(=O)c5ccccc5C4=O)cc3)sc2c1	Gal4-VP16 FLuc 7.1µM, RORgamma inh 5µM (no result: p53 reactivation)
FC(F)(F)c1ccccc1-c1ccc2ncnc(NCCN3CCOCC3)c2c1	none (no result: Six1-Eya2 inh, CtBP-E1A blk, p53 reactivation)
Cc1nc(Nc2ccccc2)c2nc(-c3ccccc3)n(CCN3CCOCC3)c2n1	none (no result: Six1-Eya2 inh, CtBP-E1A blk, p53 reactivation)
COC(=O)N[C@@H](c1cccc(F)c1)C(C(C)=O)C(=O)OC (some centres not stated)	none (no result: Six1-Eya2 inh, CtBP-E1A blk, p53 reactivation)
O=C(O)[C@H](Cc1ccccc1)NC(=O)N1CCOCC1	RORgamma inh 5.01µM
O=C(Cc1ccccc1)NNC(=O)c1ccccc1C(=O)O	RORgamma inh 3.2µM
CCOC(=O)c1c(NC(=O)C2=C(C)NC(=S)NC2c2ccc(F)cc2F)sc(C)c1C (configuration not stated)	Gal4-VP16 FLuc 6.3µM, RORgamma inh 2.8µM
Cc1oc(C(=O)O)cc1COc1cccc2cccnc12	Six1-Eya2 inh inconclusive, CtBP-E1A blk -71
CC1(C)SC(=S)N(/N=C/c2ccccc2O)C1N(O)C(=O)Nc1ccccc1 (configuration not stated)	Gal4-VP16 FLuc inconclusive, RORgamma inh 18µM, CtBP-E1A blk inconclusive
O=C(C1CCC(=O)N(C2CC2)C1)N1CCC(Oc2cccc(F)c2)CC1 (configuration not stated)	none
O=c1[nH]c(N/N=C\c2ccc(F)cc2)nc2ccccc12	RORgamma inh 10µM, p53 reactivation inconclusive
C/C(=C\C(=O)c1ccc(Cl)cc1)Nc1ccc(N2CCOCC2)cc1	none
CCCCn1c(Nc2ccc(OC)cc2)nc2ccccc21	Gal4-VP16 FLuc inconclusive, RORgamma inh 10µM (no result: CtBP-E1A blk)
CC(Cc1ccccc1)=NNc1ccc([N+](=O)[O-])cc1[N+](=O)[O-]	Six1-Eya2 inh -65, CtBP-E1A blk inconclusive (no result: Gal4-VP16 FLuc, RORgamma inh, p53 reactivation)
CCOCCCn1c(=N)c(C(N)=S)cc2c(=O)n3cccc(C)c3nc21	Gal4-VP16 FLuc 14µM
Cc1cc(S(=O)(=O)ON2C(=O)c3ccccc3C2=O)ccc1F	Gal4-VP16 FLuc 13µM, RORgamma inh inconclusive (no result: CtBP-E1A blk)
O=C1c2cccc3cccc(c23)C(=O)N1OS(=O)(=O)c1ccccc1	Six1-Eya2 inh -71
N#CCN(CC#N)C(=O)C1c2ccccc2Oc2ccccc21	none (no result: Gal4-VP16 FLuc, RORgamma inh, p53 reactivation)
O=c1c(Br)c(N2CCCCC2)cnn1-c1ccccc1	Gal4-VP16 FLuc inconclusive, p53 reactivation inconclusive
COc1ccc(NC(=O)c2ccc(S(=O)(=O)N3CCCCC3)cc2)cc1OC	none (no result: Gal4-VP16 FLuc, RORgamma inh)
O=S(=O)(c1ccc(N2CCCC2)cc1)C(F)(F)F	Gal4-VP16 FLuc 5.6µM, RORgamma inh inconclusive, p53 reactivation inconclusive
COc1cccc(C(NC(C)=O)c2nc(-c3cccc(F)c3)cs2)c1 (configuration not stated)	none (no result: Gal4-VP16 FLuc, RORgamma inh, p53 reactivation)
O=C(N/N=C1/CC2CCC1C2)c1cc2ccccc2cc1O (configuration not stated)	Gal4-VP16 FLuc 0.79µM, RORgamma inh 0.89µM
Cc1ccc(-c2cc(-c3cccs3)[nH]n2)c(O)c1	Gal4-VP16 FLuc inconclusive, RORgamma inh 11µM, p53 reactivation inconclusive
COc1ccc(S(=O)(=O)Nc2cc(C(C)C)c(O)cc2C)cc1	Gal4-VP16 FLuc inconclusive, RORgamma inh 15.8µM
CCOC(=O)CC(C(=O)OCC)C1CCCCC1=O (configuration not stated)	none (no result: Six1-Eya2 inh, CtBP-E1A blk, p53 reactivation)
O=C(CSc1nc(Cc2ccccc2)nc2ccccc12)c1ccc2c(c1)OCCO2	Gal4-VP16 FLuc inconclusive, RORgamma inh 6.3µM
COc1c(C)cccc1C(=O)Nc1ccc(OCC(=O)N2CCOCC2)cc1C	Gal4-VP16 FLuc inconclusive, RORgamma inh 1.8µM
CN1C/C(=C/c2ccc(B(O)O)cc2)C(=O)/C(=C/c2ccc(B(O)O)cc2)C1	Gal4-VP16 FLuc 4.5µM, RORgamma inh 2µM (no result: Six1-Eya2 inh, CtBP-E1A blk, p53 reactivation)
C=CCn1c(SCC(=O)N(C)CC(=O)Nc2ccc(C)cc2)nnc1-c1ccncc1	none (no result: Gal4-VP16 FLuc, RORgamma inh)
COc1ccccc1NC(=O)CSc1ccc(-c2ccccn2)nn1	Six1-Eya2 inh -89, CtBP-E1A blk -90, p53 reactivation inconclusive
CC1=CC(=O)C=C(C)C1=NOS(=O)(=O)c1ccccc1	Gal4-VP16 FLuc 18µM, RORgamma inh 18µM
CC(=O)/C(N=Nc1cc(C)ccc1O)=C(\C)O	RORgamma inh 3.2µM
C[C@@H]1Cc2c(O)c(O)cc(O)c2C(=O)O1	none
CSc1ncccc1C(=O)Nc1ncc(C)s1	RORgamma inh 11µM
CCOC(=O)c1ccc(NC(=S)Nc2ccc(C)cc2)cc1	Gal4-VP16 FLuc inconclusive, RORgamma inh 13µM
Brc1ccc(-c2csc(NNC3=NCCCCC3)n2)cc1	Gal4-VP16 FLuc 14.1µM, RORgamma inh 7.08µM
